# Tau fluor cs = counter-screen for tau fibril formation inhibitors; tau K18 P301L Alexa594 fluorescence, heparin fibrillization; AID 1463; Potency, µM (series often up to 57.7 µM), for inactives: top-dose activity change, negative = decrease; hit rate 0.93% among 280,000; also: nearly all actives have a fitted effect of over 55% in size
#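 Human tau K18 P301L (15 uM unlabeled, 0.24 uM Alexa 594-labeled) in 100 mM sodium acetate pH 7 with 20 uM heparin, 6 hr at 37 C. ThT 30 uM added, 1 hr ambient; Alexa 594 FP and total fluorescence read at 555/632 nm.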
# NPSR antag = neuropeptide S receptor (human) antagonism, cAMP. Q6W5P4. CHO-NPSR cells, cAMP TR-FRET, antagonist mode. Potency, µM (doses to about 38.3 µM), for inactives: top-dose activity change, negative = inhibition, most hits filed as inhibitors. hit rate 1% among 220,000; also: nearly all actives have a fitted effect of over 50% in size
# Tau FP inhib = blocks human tau fibril formation measured by polarization; P10636; K18 P301L tau heparin fibrillization, Alexa594 FP, 6 h; Potency, µM (top dose mostly 57.7 µM), for the others: at the top dose activity, negative = inhibition, hits mostly inhibitors; hit rate 0.39% among 280,000; also: nearly all actives have a fitted effect of over 55% in size
# Target sequence (P10636 561-689 P618L limits assumed): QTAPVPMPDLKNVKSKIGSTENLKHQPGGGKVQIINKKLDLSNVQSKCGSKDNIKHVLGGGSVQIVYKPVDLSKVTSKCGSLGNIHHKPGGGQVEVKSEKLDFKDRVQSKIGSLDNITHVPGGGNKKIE
#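 Heparin (20 uM) drove fibril formation of recombinant tau K18 P301L, 15 uM unlabeled with 0.24 uM Alexa 594 label, for 6 hr at 37 C in 100 mM sodium acetate pH 7. Fluorescence polarization (555/632 nm) read 1 hr after 30 uM ThT.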
# HPGD inh = blocks human HPGD enzyme activity; hit rate 4.3% among 150,000; purified HPGD, NADH fluorescence kinetic, PGE2 substrate; Potency, µM, for inactives: at the highest dose activity change, negative = inhibition, most hits filed as inhibitors; P15428; AID 894; active = well fitted inhibition curve with a large enough effect, not every such curve was filed as active; inconclusive = small, poorly fitted or top-dose-only effect, or another doubt; inactive = no such curve, though single readings can be large or run the other way
#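 20 nM HPGD preincubated 15 min at room temperature with compound in 50 mM Tris-HCl pH 8, 0.01% Tween 20. Started with 1 mM NAD+ and 30 uM prostaglandin E2; NADH fluorescence (360/450 nm) read 5 times over 30-s intervals, last minus first.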
# ALDH1A1 inh = ALDH1A1 (human) enzyme inhibition. P00352. Purified ALDH1A1, NADH fluorescence, propionaldehyde substrate. Potency, µM (titrated, usually from 75.3 µM), inactives show at the highest dose activity, negative = inhibition, actives largely listed as inhibitors. hit rate 7.3% among 220,000; active = well fitted inhibition curve with a large enough effect, not every such curve was filed as active; inconclusive = small, poorly fitted or top-dose-only effect, or another doubt; inactive = no such curve, though single readings can be large or run the other way;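 also: plate controls were no enzyme wells and a reference inhibitor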
# Target sequence (P00352 whole entry, looked up): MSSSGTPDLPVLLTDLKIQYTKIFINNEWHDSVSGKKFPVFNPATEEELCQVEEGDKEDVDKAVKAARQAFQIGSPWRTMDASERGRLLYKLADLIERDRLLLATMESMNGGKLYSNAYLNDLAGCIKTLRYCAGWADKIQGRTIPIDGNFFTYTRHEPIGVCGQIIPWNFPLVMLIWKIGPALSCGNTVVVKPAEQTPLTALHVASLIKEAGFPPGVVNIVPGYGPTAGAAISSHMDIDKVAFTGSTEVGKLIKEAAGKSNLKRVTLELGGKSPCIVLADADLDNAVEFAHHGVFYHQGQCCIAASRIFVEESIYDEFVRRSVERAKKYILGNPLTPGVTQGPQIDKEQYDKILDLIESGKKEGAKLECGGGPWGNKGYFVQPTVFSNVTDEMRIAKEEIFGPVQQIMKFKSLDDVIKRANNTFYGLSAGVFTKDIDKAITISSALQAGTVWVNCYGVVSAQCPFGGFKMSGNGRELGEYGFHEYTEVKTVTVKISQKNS
# Tau fibril ThT = blocks human tau fibril formation measured by thioflavin T; Potency, µM (titrated, usually from 57.4 µM), without a hit: at the top dose activity, negative = inhibition, usual class: inhibitors; hit rate 2.1% among 270,000; recombinant tau K18 P301L (four-repeat tau fragment), heparin-induced fibrillization, ThT fluorescence; P10636; AID 1460; also: nearly all actives have a fitted effect of over 55% in size
#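 In this qHTS, human K18 P301L tau is incubated with compound and heparin for 6 hr at 37 C, and Thioflavin T fluorescence then reports fibril load.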
# * = called active by the depositor; u = inconclusive; x = no result given; [ ] = remark or other dose. Compounds with a hit are over-represented: about 9.5% of the library has one in this group of screens. Unless noted, calls follow the shape of the dose curve; as a rule, active = well fitted curve in the direction sought with a large enough effect; inconclusive = small, poorly fitted or top-dose-only effect, or another doubt; inactive = no such curve, though single readings can be large; an effect the other way counts as inactive or inconclusive. Unless noted, % is scaled to controls: 0 for no effect and ±100 for the full control effect; potency is read from the fitted curve at half-maximal effect.
SMILES,Tau fluor cs,NPSR antag,Tau FP inhib,HPGD inh,ALDH1A1 inh,Tau fibril ThT
COCCCNC(=O)CN(c1cccc(Cl)c1C)S(C)(=O)=O,3.3%,u,-8.7%,-17.1%,-4.9%,0.5%
O=C(CC(c1cccs1)S(=O)(=O)c1ccccc1)c1ccc(F)cc1 (centres undefined),-3.7%,11.3%,10.9%,-1.0%,25.1µM*,-15.7%
COc1ccccc1NC(C#N)c1ccccc1OCc1ccccc1 (centres undefined),-3.6%,-20.5%,9.2%,-10.1%,17.8µM*,-3.9%
O=C(NCc1ccccc1)C1COc2ccccc2O1 (centres undefined),-0.2%,-1.5%[46.1 µM],-0.7%,11.2µM*,-0.8%,-0.6%
COc1cc(/C=N/N2C(=O)c3ccccc3C2=O)ccc1O,-8.7%,4.4%,-2.2%,-14.0%,u,u
O=C(COC(=O)/C=C/c1cccs1)Nc1nc(-c2ccccc2)cs1,-5.8%,-6.9%,u,-9.5%,22.4µM*,-7.5%
COc1ccnc(CSC(N)=Nc2cccc(C(F)(F)F)c2)c1,u,-21.4%,u,-13.3%,20µM*,17.8µM*
CCOc1ccccc1NC(=O)CN1C(=O)COc2ccc(S(=O)(=O)N3CCCCC3)cc21,-10.1%,x,3.4%,x,x,-2.5%
CCCc1cc(C(=O)Nc2sc3c(c2C#N)CCC3)no1,-19.8%,-2.2%,-4.3%,28.2µM*,11.2µM*,-17.6%
COc1ccc(-c2cc(C(=O)NC(C)c3ccccc3)c3cc(C(C)C)ccc3n2)cc1 (centres undefined),-6.5%,x,-6.9%,x,x,1.6%
Cc1ccc(Nc2c(-c3ccc(C)cc3)nc3c(C)cccn23)cc1,u,x,3.1%,x,x,u
O=C(c1ccco1)N1CCN(C(c2ccccc2)c2nnnn2Cc2cccs2)CC1 (centres undefined),2.0%,-22.9%[46.1 µM],2.3%,-3.8%,2.24µM*,1.8%
CCn1c(SCc2ccccc2Cl)nc2nc3c(cc2c1=O)CCCC3,-0.7%,-26.4%,-4.5%,-13.5%,15.8µM*,-7.0%
O=C(CSCc1nc2ccccc2[nH]1)Nc1ccc2ccccc2c1,u,-9.4%[46.1 µM],u,x,u,22.4µM*
COc1ccc(-n2c(Cc3cccn3C)nnc2SCC(=O)Nc2ccc(Cl)cc2)cc1,-22.5%,u,-6.1%,-11.3%,3.98µM*,-4.7%
CCOC(=O)CNC(=O)O[C@@H]1C(=O)c2cc(Br)ccc2O[C@H]1c1cccc(OC)c1,-11.3%,x,1.0%,-5.1%,-1.5%,-12.2%
O=C(c1cnccn1)N1CCC[C@@]2(CCN(c3cccc(-c4ccccc4)c3)C2)C1,x,x,x,-12.3%,-9.0%,x
Cc1cc(NC(=O)c2sc(Nc3cccc(C(F)(F)F)c3)nc2N)no1,17.8µM*[quencher],-15.0%[46.1 µM],u,-13.1%,6.1%,11.2µM*
O=S(=O)(CCSc1nc2ccccc2o1)c1nc2ccccc2s1,-14.1%,22.3%[46.1 µM],1.7%,-3.0%,0.282µM*,u
N#C/C(=C\c1ccc(-c2ccc(Br)cc2)o1)C(=O)Nc1ccccc1O,-9.0%,x,-4.2%,x,x,-8.2%
COc1ccc(-c2nn(CCC(=O)O)cc2CCC(=O)O)cc1,-4.5%,3.7%[46.1 µM],5.1%,-17.2%,-8.0%,-10.9%
CC(C)N=c1scc(-c2ccco2)n1/N=C/c1ccc(O)c(O)c1,14.1µM*[quencher],23.7%[46.1 µM],u,31.6µM*,-4.4%,14.1µM*
CCN1CCN(c2ccc([N+](=O)[O-])c(Sc3nc4ccccc4[nH]3)c2)CC1,5.5%,-0.3%[46.1 µM],10.4%,x,3.1%,4.0%
N#C/C(=C(\O)C(=O)O)c1ccc(-c2cccc3ccccc23)cc1,x,x,x,-3.3%,2.5%[13.5 µM],x
c1ccc(Cc2nn3c(COc4ccccc4)nnc3s2)cc1,-16.1%,-15.1%[46.1 µM],-12.8%,10µM*,5.01µM*,u
SMILES,Tau fluor cs,NPSR antag,Tau FP inhib,HPGD inh,ALDH1A1 inh,Tau fibril ThT
Cn1c(=O)cc2c3c(c(N4CCCCC4)ccc31)C(=O)c1ccccc1-2,12.6µM*[quencher],-12.4%,u,x,x,11.2µM*
Cc1[nH]nc2c1C(c1c[nH]c3ccccc13)C(C#N)=C(N)O2 (centres undefined),-11.3%,-20.6%,-1.2%,x,x,x
O=C(Cc1ccccc1)c1nnc(-c2ccccc2)o1,1.6%,-6.5%,-3.6%,x,8.91µM*,-6.7%
O=C(Oc1ccc2c(-c3ccccc3)cc(=O)oc2c1)C1CCCCC1,-23.9%,-3.8%[46.1 µM],2.1%,u,2.24µM*,u
CC(=O)N(CCC(c1ccccc1)c1ccco1)Cc1cccs1 (centres undefined),6.6%,-29.1%[46.1 µM],-0.8%,28.2µM*,1.41µM*,11.1%
COC(=O)c1ccc(Oc2c(C)oc3cc(OCc4cnn(-c5ccccc5)c4)ccc3c2=O)cc1,-4.9%,-4.1%[46.1 µM],-2.2%,-19.7%,-10.7%,-8.3%
CC1CCCN(S(=O)(=O)c2ccc(NC(=O)Cn3nnc(-c4ccccc4F)n3)cc2)C1 (centres undefined),u,-23.3%[46.1 µM],20µM*,-6.1%,u,7.7%
Cc1ccccc1NS(=O)(=O)c1ccc2[nH]cc(C(=O)N3CCCCC3)c(=O)c2c1,5.1%,x,3.1%,x,x,0.2%
Cc1ccc(S(=O)(=O)n2c3ccccc3c3nnc(C(=O)c4ccccc4)nc32)cc1,-13.0%[11.6 µM],x,3.0%[11.6 µM],x,-7.3%[13.5 µM],-8.8%[11.5 µM]
O=C(Nc1cc(Cl)cc(Cl)c1)c1cc(S(=O)(=O)N2CCc3ccccc3C2)ccc1F,-5.2%,x,u,x,x,15.6%
CCSc1nc2[nH]ncc2c(=O)[nH]1,-4.3%,12.4%,0.3%,-8.5%,10.8%,-7.3%
C=CCc1ccc(OCC(O)CO)c(OC)c1 (centres undefined),-3.2%,4.0%[46.1 µM],8.6%,-12.2%,-11.7%,-8.7%
CCc1c(C)sc(NC(=O)c2cc(-c3ccco3)on2)c1C#N,-14.3%,-0.2%[46.1 µM],-4.4%,u,28.2µM*,-17.2%
Cn1c(O)c(N=Nc2nc(-c3ccccc3)cs2)c2ccccc21,-21.2%,1.9%,-3.2%,u,u,2µM*
O=C(O)[C@@H]1CS[C@@]2(CCCN(Cc3ccccc3)C2)N1,x,x,x,0.9%,-9.3%[13.5 µM],x
O=C(/C=C/C=C/c1ccccc1)c1ccco1,-15.0%,-16.4%,-0.9%,x,28.2µM*,u
COc1cc(C(c2c(C)[nH][nH]c2=O)c2c(C)[nH][nH]c2=O)ccc1OS(=O)(=O)c1ccc(C)cc1,-22.5%,-5.6%[46.1 µM],-2.3%,-5.3%,-4.9%,u
Cc1nn(-c2ccccc2)c2c1C(c1cccs1)C(C#N)=C(N)O2 (centres undefined),u,-14.8%[46.1 µM],-5.5%,u,11.2µM*,u
O=C(CSc1ccc(-c2ccco2)nn1)c1ccc(F)cc1,-9.2%,-3.6%,-0.3%,u,3.16µM*,u
OC[C@@H](O)CNc1ncnc2ccccc12,x,x,x,-9.1%,13.1%[13.5 µM],x
Cn1c(/C(C#N)=C(\O)c2ccc([N+](=O)[O-])cc2)nc2ccccc21,0.0%,11.2%,1.8%,x,2.4%,-6.3%

# High-throughput results: PubChem BioAssay, National Center for Advancing Translational Sciences (NCATS)
